Measurements: PMC11995724, “Antibiotic target discovery by integrated phenotypic and activity-based profiling of electrophilic fragments” (Cell chemical biology, 2025)
Among all 3,200 compounds or so, about 110 (3.4%) showed an effect of 50% or more. The list comes from a sample in which strong results are over-represented; it also holds similar structures and randomly drawn compounds.

tested on: T1, V. cholerae SAD30; parameters: species or system S. aureus MSSA476 (TSB) or V. cholerae SAD30 (LB); 384-well bacterial growth screen at 25 uM, OD600 relative to DMSO control; details: relative growth, OD600, LB; 25 µM; inhibitor
T1 construct: SAD30

SMILES | % of control remaining [%]
COc1ccc(Cc2cnc(NC(=O)CCl)s2)cc1 [4-F17, 2-chloro-N-{5-[(4-methoxyphenyl)methyl]-1,3-thiazol-2-yl}acetamide] | 111.451
C=CC(=O)NCC1CNC(=O)c2ccccc21 (stereo not shown) [2-F17, N-[(1-oxo-1,2,3,4-tetrahydroisoquinolin-4-yl)methyl]prop-2-enamide] | 90.0415
Cc1cc(C(=O)CCl)c(C)[nH]1 [10-J08, 2-chloro-1-(2,5-dimethyl-1H-pyrrol-3-yl)ethan-1-one] | 99.1233
C[C@@H](NC(=O)CCl)c1ccccc1 [6-O20, 2-chloro-N-[(1R)-1-phenylethyl]acetamide] | 94.0373
C=CC(=O)NCCc1ccn(-c2ccc(F)cc2)n1 [2-P03, N-{2-[1-(4-fluorophenyl)-1H-pyrazol-3-yl]ethyl}prop-2-enamide] | 113.818
Cn1cc(C=C(C#N)C(=O)Nc2ccccc2F)c(-c2ccncc2)n1 [9-L15, 2-cyano-N-(2-fluorophenyl)-3-[1-methyl-3-(pyridin-4-yl)-1H-pyrazol-4-yl]prop-2-enamide] | 89.6669
Cl.O=C(CCl)c1ccncc1 [10-M09, 2-chloro-1-(pyridin-4-yl)ethan-1-one hydrochloride] | -0.1559
O=C(CCl)c1ccc2[nH]c(=O)[nH]c2c1 [10-I14, 5-(2-chloroacetyl)-2,3-dihydro-1H-1,3-benzodiazol-2-one] | 105.513
CC(Cl)C(=O)N[C@H]1C[C@H](C)S(=O)(=O)c2sccc21 (stereo partly drawn) [6-B22, 2-chloro-N-[(2S,4S)-2-methyl-1,1-dioxo-2H,3H,4H-1lambda6-thieno[2,3-b]thiopyran-4-yl]propanamide] | 103.289
Cl.O=C(CCl)c1ccncc1F [10-I09, 2-chloro-1-(3-fluoropyridin-4-yl)ethan-1-one hydrochloride] | 0
COc1ccc(NC(=O)C(C)Cl)c([N+](=O)[O-])c1 (stereo not shown) [6-B08, 2-chloro-N-(4-methoxy-2-nitrophenyl)propanamide] | 90.3972
C=CC(=O)Nc1ccc(C(N)=O)nc1OC [1-E18, 6-methoxy-5-(prop-2-enamido)pyridine-2-carboxamide] | 89.6861
Cc1cc(C=C(C#N)C(N)=O)c(C)n1-c1cccc2ccccc12 [9-I12, 2-cyano-3-[2,5-dimethyl-1-(naphthalen-1-yl)-1H-pyrrol-3-yl]prop-2-enamide] | 52.4133
O=C(CCl)c1c[nH]c(C(=O)N2CCCC2)c1 [10-A16, 2-chloro-1-[5-(pyrrolidine-1-carbonyl)-1H-pyrrol-3-yl]ethan-1-one] | 108.475
Cc1oc(C(=O)O)cc1C(=O)CCl [10-M21, 4-(2-chloroacetyl)-5-methylfuran-2-carboxylic acid] | 100.37
C=CC(=O)NC(=O)NCc1ccccc1 [1-I04, 1-benzyl-3-(prop-2-enoyl)urea] | 96.861

SMILES | % of control remaining [%]
COc1ccc(C=C(C#N)C(=O)Nc2c(C)cccc2C)cc1OC [8-A17, 2-cyano-3-(3,4-dimethoxyphenyl)-N-(2,6-dimethylphenyl)prop-2-enamide] | 86.6757
Cc1ccc(NC(=O)CCl)c([N+](=O)[O-])c1 [4-A07, 2-chloro-N-(4-methyl-2-nitrophenyl)acetamide] | 105.068
CCOC=C(C#N)C(=O)N1CCN(S(=O)(=O)c2cc[nH]n2)CC1 [9-D06, 3-ethoxy-2-[4-(1H-pyrazole-3-sulfonyl)piperazine-1-carbonyl]prop-2-enenitrile] | 86.1319
CS(=O)(=O)Nc1ccc(C(=O)CCl)cc1 [10-D19, N-[4-(2-chloroacetyl)phenyl]methanesulfonamide] | 31.3267
CC(Cl)C(=O)Nc1nc(-c2ccccc2)cs1 (stereo not shown) [6-L10, 2-chloro-N-(4-phenyl-1,3-thiazol-2-yl)propanamide] | 85.6953
N#CC(=Cc1ccccc1Cl)C(=O)Nc1ccc2c(c1)OCCO2 [8-F03, 3-(2-chlorophenyl)-2-cyano-N-(2,3-dihydro-1,4-benzodioxin-6-yl)prop-2-enamide] | 94.4256
C=CC(=O)NC(c1ccc(C)cc1)C(C)S(C)(=O)=O (stereo not drawn) [2-A10, N-[2-methanesulfonyl-1-(4-methylphenyl)propyl]prop-2-enamide] | 94.3646
O=C(CCl)Cc1cccc(F)c1F [10-K17, 1-chloro-3-(2,3-difluorophenyl)propan-2-one] | 0.1559
Cc1cc(C(=O)CCl)c(C)s1 [10-K16, 2-chloro-1-(2,5-dimethylthiophen-3-yl)ethan-1-one] | 28.6772
CC(C)C(=O)Nc1ccc(C(=O)CCl)cc1 [10-D04, N-[4-(2-chloroacetyl)phenyl]-2-methylpropanamide] | 37.405
CCc1ccc(CC)c(C(=O)CCl)c1 [10-H14, 2-chloro-1-(2,5-diethylphenyl)ethan-1-one] | 95.8504
COc1ccc(C2CCCN2C(=O)CCl)c(OC)c1 (stereo not shown) [4-P22, 2-chloro-1-[2-(2,4-dimethoxyphenyl)pyrrolidin-1-yl]ethan-1-one] | 115.247
C=CC(=O)N1CCC(C(=O)Oc2ccc(NC(C)=O)cc2)CC1 [3-M16, 4-acetamidophenyl 1-(prop-2-enoyl)piperidine-4-carboxylate] | 96.1478
COc1cccc(NC(=O)C(C#N)=Cc2ccc(O)cc2)c1 [8-O17, 2-cyano-3-(4-hydroxyphenyl)-N-(3-methoxyphenyl)prop-2-enamide] | 71.584
CCc1ccccc1NC(=O)CN(C)C(=O)CCl [6-L06, 2-chloro-N-{[(2-ethylphenyl)carbamoyl]methyl}-N-methylacetamide] | 89.1838
